# Results as given in ChEMBL document CHEMBL1961873, “Compounds: GSK PKIS; Assays: Nanosyn kinase panel” (2012).
# Target: Mitogen-activated protein kinase kinase kinase kinase 4 (Homo sapiens) (UniProt O95819);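 further: reported figure is an averaged inhibition value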
# Conditions: at 1 µM
# Sequence of Mitogen-activated protein kinase kinase kinase kinase 4 (Homo sapiens) (O95819 2-1239 limits assumed): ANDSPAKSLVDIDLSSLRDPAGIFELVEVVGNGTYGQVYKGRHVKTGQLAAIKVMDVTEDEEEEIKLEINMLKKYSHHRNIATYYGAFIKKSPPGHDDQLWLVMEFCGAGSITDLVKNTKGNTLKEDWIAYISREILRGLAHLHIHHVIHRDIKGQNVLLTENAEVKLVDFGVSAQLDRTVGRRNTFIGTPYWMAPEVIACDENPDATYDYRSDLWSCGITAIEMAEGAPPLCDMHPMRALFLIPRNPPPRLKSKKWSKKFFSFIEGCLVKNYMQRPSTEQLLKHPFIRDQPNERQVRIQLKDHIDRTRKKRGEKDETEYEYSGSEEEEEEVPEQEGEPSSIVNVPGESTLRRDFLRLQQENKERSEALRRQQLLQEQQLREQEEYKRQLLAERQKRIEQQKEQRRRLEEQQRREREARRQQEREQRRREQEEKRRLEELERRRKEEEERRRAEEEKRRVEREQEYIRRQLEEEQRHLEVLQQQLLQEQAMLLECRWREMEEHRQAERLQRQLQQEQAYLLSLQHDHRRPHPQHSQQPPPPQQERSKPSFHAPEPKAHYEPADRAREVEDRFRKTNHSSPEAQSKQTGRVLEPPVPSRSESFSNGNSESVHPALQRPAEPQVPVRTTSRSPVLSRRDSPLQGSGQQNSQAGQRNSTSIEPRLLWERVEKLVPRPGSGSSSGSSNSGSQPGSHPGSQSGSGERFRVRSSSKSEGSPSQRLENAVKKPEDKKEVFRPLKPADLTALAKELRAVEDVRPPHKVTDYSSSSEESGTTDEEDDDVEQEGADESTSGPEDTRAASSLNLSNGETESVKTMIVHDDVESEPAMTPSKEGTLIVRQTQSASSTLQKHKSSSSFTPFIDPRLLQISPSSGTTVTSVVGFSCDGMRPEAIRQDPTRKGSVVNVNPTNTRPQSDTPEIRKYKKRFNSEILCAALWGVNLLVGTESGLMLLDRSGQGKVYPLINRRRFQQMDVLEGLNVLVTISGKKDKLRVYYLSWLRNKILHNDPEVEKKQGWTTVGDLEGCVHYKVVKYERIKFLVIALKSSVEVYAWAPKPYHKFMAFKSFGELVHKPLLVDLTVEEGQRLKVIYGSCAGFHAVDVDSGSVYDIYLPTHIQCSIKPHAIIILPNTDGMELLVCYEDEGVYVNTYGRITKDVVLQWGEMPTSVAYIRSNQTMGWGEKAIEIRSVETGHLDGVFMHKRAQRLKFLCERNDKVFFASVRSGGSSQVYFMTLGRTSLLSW
row,SMILES,inhibition
1,COc1ccc2cc(-c3c(-c4ccncc4)nc(-c4ccc([S+](C)[O-])cc4C)n3C)ccc2c1 (configuration not stated),17.7%
2,CCS(=O)(=O)c1ccc(OC)c(Nc2ncc(-c3cccc(-c4ccccc4F)c3)o2)c1,7.49%
3,Fc1ccc(-c2ncn(C3CCNCC3)c2-c2ccnc(Oc3ccc(F)c(F)c3)n2)cc1,10.9%
4,COc1ccc2cc(-c3c(-c4ccncc4)nc(-c4ccc(S(C)(=O)=O)cc4C)n3C)ccc2c1,14.8%
5,O=C1NC(=O)C(c2cccc(Cl)c2)=C1Nc1ccc(Cl)c(C(=O)O)c1,8.37%
6,CN(C)c1ccc2c(c1)/C(=C/Nc1ccc(S(N)(=O)=O)cc1)C(=O)N2,70%
7,CN(c1ccc(NC(=O)Nc2c(Cl)cccc2Cl)cc1)c1ccnc(Nc2cccc(CS(C)(=O)=O)c2)n1,73.4%
8,COc1ccc(C2=C(N3CCc4ccccc43)C(=O)NC2=O)cc1,12.6%
9,NS(=O)(=O)c1ccc(Nc2cc(-c3ccc(O)c(F)c3)n[nH]2)cc1,76.2%
10,COc1cc2ncn(-c3cc(OCCc4ccccc4)c(C(N)=O)s3)c2cc1OC,26.2%
11,CN1CCN(CCCNc2nc3ccc(Oc4ccc(NC(=O)Nc5cc(C(F)(F)F)ccc5F)cc4)cc3[nH]2)CC1,2.12%
12,CCc1ccc(Oc2nccc(-c3c(-c4ccc(F)cc4)ncn3C3CCNCC3)n2)cc1,11.4%
13,CCS(=O)(=O)c1ccc(OC)c(Nc2ncc(-c3ccccc3Cl)o2)c1,24.2%
14,c1ccc(-c2n[nH]cc2-c2ccnc(-c3ccc(OCCN4CCOCC4)cc3)c2)nc1,77.5%
15,COc1cc(Nc2ncc3c(C)nc(-c4cccc(Oc5ccccc5)c4)n3n2)cc(OC)c1OC,5.36%
16,CNC(=O)c1cncc(/C=C/c2c(C)cccc2C)c1,7.57%
17,COc1cc(Nc2ncc3c(C)nc(-c4cccc(C(F)(F)F)c4)n3n2)cc(OC)c1OC,34%
18,CCN(CC)Cc1ccc(Nc2nccc(-c3cnn4ncccc34)n2)cc1,20.4%

# Target: Dual specificity mitogen-activated protein kinase kinase 1 (Homo sapiens) (UniProt Q02750);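 further: reported value is a mean percent inhibition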
# Conditions: at 0.1 µM
# Sequence of Dual specificity mitogen-activated protein kinase kinase 1 (Homo sapiens) (Q02750 whole entry): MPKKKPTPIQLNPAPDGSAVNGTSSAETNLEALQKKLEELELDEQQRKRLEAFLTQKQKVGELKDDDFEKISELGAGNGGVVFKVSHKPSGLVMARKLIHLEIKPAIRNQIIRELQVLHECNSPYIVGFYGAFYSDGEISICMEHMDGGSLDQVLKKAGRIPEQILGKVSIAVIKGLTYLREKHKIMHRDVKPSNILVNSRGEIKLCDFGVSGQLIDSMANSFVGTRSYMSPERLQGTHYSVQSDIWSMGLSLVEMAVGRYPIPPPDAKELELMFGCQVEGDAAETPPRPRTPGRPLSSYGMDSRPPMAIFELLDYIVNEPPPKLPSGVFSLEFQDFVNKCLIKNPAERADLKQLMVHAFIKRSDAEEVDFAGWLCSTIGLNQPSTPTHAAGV
row,SMILES,inhibition
1,COc1cccc(/C=N/Nc2ncnc3c2cnn3-c2cccc(OC)c2)c1,3.68%
2,COc1ccc2ncn(-c3cc(O[C@H](C)c4ccccc4Cl)c(C(N)=O)s3)c2c1,2.51%
3,O=C(Nc1n[nH]c2cc(-c3cc(F)ccc3F)ccc12)C1CC1,4.62%
4,COc1ccc(-c2ccc3c(NC(=O)C4CC4)n[nH]c3n2)cc1,2.82%
5,Clc1ccc(CNc2nccc(-c3cnn4ncccc34)n2)cc1,0.08%
6,CN(C)CCOc1ccc(-c2cc(-c3ccc4c(c3)CCC4=NO)c(-c3ccncc3)o2)cc1,1.44%
7,COc1cc(N2CCN(C(C)C)CC2)ccc1Nc1nc(Nc2ccc(F)cc2C(=O)NC[C@@H](O)CO)c2cc[nH]c2n1,6.5%
8,Cc1ccc(C(=O)NC(C)C)cc1-c1ccc(C(=O)NCC2CC2)cc1,-2.99%
9,O=C(Nc1ccc(Oc2ccc3[nH]c(NC(=O)c4ccccc4)nc3c2)cc1)Nc1cc(C(F)(F)F)ccc1F,2.91%
10,Cc1ccc(C(=O)NC2CCC2)cc1-c1ccc(C(=O)NCC2CC2)cc1,2.81%
11,O=C1Nc2ccc(I)cc2C1=Cc1cc(Br)c(O)c(Br)c1,3.38%
12,COc1cc(C)c(N(C)C(=O)CN(C)C)cc1Nc1nc(Nc2cccc(F)c2C(N)=O)c2cc[nH]c2n1,2.7%
13,NS(=O)(=O)c1ccc(N/N=C2\C(=O)Nc3ccc(-c4cnco4)cc32)cc1,2.18%
14,CS(=O)(=O)CCNCc1ccc(-c2ccc3ncnc(Nc4ccc(OCc5ccccc5)c(Br)c4)c3c2)o1,1.96%
15,COc1cccc(-n2cnc3c(N/N=C/c4ccncc4)ncnc32)c1,-0.13%
16,Cc1ccc(NC(=O)c2ccoc2)cc1-c1ccc(C(=O)NCC2CC2)cc1,2.89%
17,COc1ccc2cc(-c3c(-c4ccncc4)nc(-c4ccc([S+](C)[O-])cc4C)n3C)ccc2c1 (configuration not stated),-0.9%

row,SMILES,inhibition
1,CCS(=O)(=O)c1ccc(OC)c(Nc2ncc(-c3cccc(-c4ccccc4F)c3)o2)c1,-1.1%
2,Fc1ccc(-c2ncn(C3CCNCC3)c2-c2ccnc(Oc3ccc(F)c(F)c3)n2)cc1,3.03%
3,COc1ccc2cc(-c3c(-c4ccncc4)nc(-c4ccc(S(C)(=O)=O)cc4C)n3C)ccc2c1,6.08%
4,O=C1NC(=O)C(c2cccc(Cl)c2)=C1Nc1ccc(Cl)c(C(=O)O)c1,5.3%
5,CN(C)c1ccc2c(c1)/C(=C/Nc1ccc(S(N)(=O)=O)cc1)C(=O)N2,2.52%
6,CN(c1ccc(NC(=O)Nc2c(Cl)cccc2Cl)cc1)c1ccnc(Nc2cccc(CS(C)(=O)=O)c2)n1,5.73%
7,COc1ccc(C2=C(N3CCc4ccccc43)C(=O)NC2=O)cc1,5.11%
8,NS(=O)(=O)c1ccc(Nc2cc(-c3ccc(O)c(F)c3)n[nH]2)cc1,-2.69%
9,COc1cc2ncn(-c3cc(OCCc4ccccc4)c(C(N)=O)s3)c2cc1OC,3.24%
10,CN1CCN(CCCNc2nc3ccc(Oc4ccc(NC(=O)Nc5cc(C(F)(F)F)ccc5F)cc4)cc3[nH]2)CC1,2.3%
11,CCc1ccc(Oc2nccc(-c3c(-c4ccc(F)cc4)ncn3C3CCNCC3)n2)cc1,3.92%
12,CCS(=O)(=O)c1ccc(OC)c(Nc2ncc(-c3ccccc3Cl)o2)c1,-0.28%
13,c1ccc(-c2n[nH]cc2-c2ccnc(-c3ccc(OCCN4CCOCC4)cc3)c2)nc1,-0.91%
14,COc1cc(Nc2ncc3c(C)nc(-c4cccc(Oc5ccccc5)c4)n3n2)cc(OC)c1OC,2.88%
15,CNC(=O)c1cncc(/C=C/c2c(C)cccc2C)c1,-0.07%
16,COc1cc(Nc2ncc3c(C)nc(-c4cccc(C(F)(F)F)c4)n3n2)cc(OC)c1OC,4.45%
17,CCN(CC)Cc1ccc(Nc2nccc(-c3cnn4ncccc34)n2)cc1,3.09%
